Source: PubChem BioAssay
Hits are enriched below; roughly 5.8% of the tested compounds scored in any of these assays.
SW480 rereplic: inducers of DNA re-replication in SW480 colon cancer cells; SW480 DNA re-replication, Hoechst DNA content imaging, 48 h; 1.8% of 340,000 active; Potency, µM (series often up to 46.1 µM), inactives show at the highest dose re-replication activation, most hits filed as activators; note: % of control where 0% means no effect; nearly all actives have a fitted effect of over 55% in size
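First, 250 cells per well were seeded. Next, compound or vehicle (23 nL) was pinned in, plates sat 48 hr at 37 C. Finally Hoechst was added for 40 min before fluorescence scanning.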
KB-V1 cytotox: kills drug-selected multidrug resistant KB-V1 cells; KB-V1 MDR cells viability, CellTiter-Glo, 72 h; Potency, µM (series often up to 46.1 µM), usual class: cytotoxic; 3.4% of 400,000 active; note: % is set by controls: 0 for no effect and ±100 for the full control effect; nearly all actives have a fitted effect of over 60% in size
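qHTS viability screen in drug-selected KB-V1 MDR cells: 72 h compound treatment at 37 degrees C, ATP luminescence end point.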
ALOX12 inh: inhibitors of human 12S-lipoxygenase ALOX12. purified 12hLO, xylenol orange hydroperoxide absorbance. Potency, µM (titrated, usually from 108 µM), for inactives: at the top dose activity change, negative = inhibition, most hits filed as inhibitors. 1.1% of 580,000 active; note: % is set by controls: 0 for no effect and ±100 for the full control effect
Target sequence (P18054 whole entry, looked up): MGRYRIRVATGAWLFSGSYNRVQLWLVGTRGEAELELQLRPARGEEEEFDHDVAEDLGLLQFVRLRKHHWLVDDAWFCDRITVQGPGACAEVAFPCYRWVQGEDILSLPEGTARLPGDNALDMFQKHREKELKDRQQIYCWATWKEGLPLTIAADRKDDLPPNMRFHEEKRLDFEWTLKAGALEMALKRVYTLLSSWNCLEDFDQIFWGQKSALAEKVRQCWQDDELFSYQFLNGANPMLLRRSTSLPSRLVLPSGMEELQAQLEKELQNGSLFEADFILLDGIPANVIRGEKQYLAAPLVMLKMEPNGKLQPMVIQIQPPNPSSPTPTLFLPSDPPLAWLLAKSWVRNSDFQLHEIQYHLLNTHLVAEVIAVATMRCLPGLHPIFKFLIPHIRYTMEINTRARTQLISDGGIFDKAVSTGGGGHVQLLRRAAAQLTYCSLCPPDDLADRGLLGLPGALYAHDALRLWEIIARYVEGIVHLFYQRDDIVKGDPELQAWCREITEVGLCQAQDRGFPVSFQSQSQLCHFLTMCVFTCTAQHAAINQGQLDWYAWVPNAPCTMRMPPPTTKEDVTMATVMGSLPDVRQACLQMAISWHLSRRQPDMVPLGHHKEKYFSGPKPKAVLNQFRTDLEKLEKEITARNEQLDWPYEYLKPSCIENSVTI
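Hydroperoxide product was detected by ferrous iron/xylenol orange as the 573 to 405 nm absorbance ratio. Arachidonic acid at 40 uM (final) was turned over for 30 min at room temperature by 150 nM human 12hLO, pH 7.0 Hepes buffer, after 15 min compound preincubation.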
MCF10A rereplic: DNA re-replication induction in MCF 10a cells. MCF 10A DNA re-replication, Hoechst nuclear intensity, 48 h. Potency, µM (series often up to 46.1 µM), for inactives: at the highest dose activity, positive = re-replication, most hits filed as activators. 2.9% of 350,000 active. AID 624296; note: % of control where 0% means no effect; nearly all actives have a fitted effect of over 50% in size
KB-3-1 cytotox: kills parental KB-3-1 adenocarcinoma cells. KB-3-1 viability, CellTiter-Glo ATP luminescence, 72 h. 1.4% of 400,000 active. Potency, µM (series often up to 46.1 µM), actives largely listed as cytotoxic. AID 1347075; note: % is set by controls: 0 for no effect and ±100 for the full control effect; nearly all actives have a fitted effect of over 60% in size
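Parental KB-3-1 adenocarcinoma cells in phenol-red-free DMEM with 10% FBS were pin-treated with compounds at several concentrations, incubated 72 h at 37 °C, and viability read by CellTiter-Glo luminescence; concentration-effect curves were fitted after normalization.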
PINK1 expr mod: modulators of PINK1 expression. 0.2% of 410,000 active. Potency, µM (series often up to 76.6 µM), for the others: at the top dose activation (PINK1 increase), most hits filed as activators. AID 624263. PINK1 immunofluorescence, high-content cytometry, 24 h; active = well fitted activation curve with a large enough effect; inconclusive = small, poorly fitted or top-dose-only effect; cell line not stated here; note: % of control where 0% means no effect; nearly all actives have a fitted effect of over 65% in size
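Cells are seeded, rested 12 hours, then given compound at five concentrations or DMSO for 24 hours. After fixation, blocking and antibody staining, PINK1 amount and mitochondrial localization are scored; CCCP serves as control.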
Active calls of the source: *; i = inactive; ? = inconclusive; nt = no result shown; [ ] = remark or other dose. Unless noted, calls come from the whole dose curve; as a rule, active = well fitted curve in the direction sought with a large enough effect; inconclusive = small, poorly fitted or top-dose-only effect, or another doubt; inactive = no such curve, though single readings can be large; an effect the other way counts as inactive or inconclusive. Potency is the fitted concentration of half-maximal effect.

SMILES	SW480 rereplic	KB-V1 cytotox	ALOX12 inh	MCF10A rereplic	KB-3-1 cytotox	PINK1 expr mod
Cc1sc2ncnc(Sc3nnnn3-c3ccc(Cl)cc3)c2c1C	?	?	5%	?	?	-4%
COc1ccc(CNC(=O)CCc2ncc(-c3ccccc3)o2)cc1OC	nt	nt	17%	nt	nt	nt
Cc1ccc(C)c(NC(=O)c2cc(S(=O)(=O)NCCC3=CCCCC3)ccc2F)c1	nt	nt	?	nt	nt	6%
Cc1ccc(-c2nc3ccccn3c2NCc2ccc3c(c2)OCO3)cc1	3%	i	0%	?	i	0%
O=C(NCC1CCCO1)c1ccc(Cn2c(SCc3ccc(F)cc3)nc3cccnc32)cc1 (stereo unspecified)	nt	nt	6%	nt	nt	nt
Cc1ccc(-c2nnc(SCC(=O)N/N=C/c3c(C)nn(-c4ccccc4)c3C)n2-c2ccc(C)cc2)cc1	4%	21µM*	-16%	-1%	?	-1%
COc1cccc(-c2cc3nc(-c4ccccc4)cc(=O)n3[nH]2)c1	22%	4.6µM*	0%	?	5.8µM*	5%
Cc1ccc(-n2c(Cc3cccn3C)nnc2SCC(=O)N2CCc3ccccc32)cc1	8%	6.5µM*	-2%	6%	i	3%[38.3 µM]
COc1cccc(NC(=O)c2cc(-c3ccncc3)nc3c(C)cc(C)cc23)c1	2%	i	16%	15%	i	5%
CCN1CCc2c(sc(N)c2C#N)C1	3%	?	49%	?	i	1%
COc1ccc(-c2oc3cccnc3c2/C=C/c2ccc(OC)c(OC)c2)cc1	1.6µM*	i	?	?	i	1%
CCOC(=O)CSc1nc(C2CC2)cc(-c2ccc(Cl)cc2)c1C#N	-49%	21µM*	-8%	26%	i	7%
O=C(Cn1cccc1-c1nc(-c2ccc3c(c2)OCO3)no1)Nc1ccc(Cl)cc1	nt	nt	-8%	nt	nt	nt
CCCCc1ccc(-c2csc(/C(C#N)=C/c3ccc(-c4ccccc4)cc3)n2)cc1	nt	nt	6%	nt	nt	nt
Cc1cccc(NC(=O)c2cccc(S(=O)(=O)N(C)c3ccccc3)c2)n1	4%	7.3µM*	294%	24%	i	2%
COc1ccc(C)cc1-n1nnnc1SCC(=O)c1ccc2c(c1)OCCO2	5%	?	0%	11%	i	-5%
O=C(Nc1nnc(-c2ccco2)o1)c1ccc(Cl)s1	14%	i	i	11%	?	-1%
CSc1ccc(/C=N/Nc2ccc(F)cc2F)cc1	nt	nt	1.8µM*	nt	nt	nt
CC(C)c1ccc(/C=N/NC(=O)c2cc(-c3cccc([N+](=O)[O-])c3)n[nH]2)cc1	-7%	i	89%	18µM*	?	8%
Cc1cc(OCc2cc(C(=O)N(C)Cc3nonc3C)no2)cc(C)c1Cl	24%	?	-3%	?	i	2%
CN(C)/N=C/c1ccc(P(c2ccc(/C=N/N(C)C)o2)c2ccc(/C=N/N(C)C)o2)o1	?	i	40µM*	2%	i	1%
COc1ccccc1N1CCN(C(=O)c2ccc3[nH]c4c(c3c2)CC(C)CC4)CC1 (stereo unspecified)	11%	21µM*	0%	?	i	12%
Cc1ccc(C)c(S(=O)(=O)N2CCN(C(=O)Cc3c(F)cccc3Cl)CC2)c1	0%	7.3µM*	-19%	23%	i	-2%
CC(=O)c1ccc(NC(=O)CN2C(=O)/C(=C/C=C/c3ccccc3)SC2=S)cc1	-8%	i	-4%	10µM*	i	12%
O=C(Cc1cccs1)NC1CCCC(C(F)(F)F)C1 (stereo unspecified)	nt	nt	-18%	nt	nt	nt
SMILES	SW480 rereplic	KB-V1 cytotox	ALOX12 inh	MCF10A rereplic	KB-3-1 cytotox	PINK1 expr mod
CCN1/C(=C/c2ccc3cccc(C)c3[n+]2CC)Sc2ccccc21	2%	i	7.9µM*	18%	?	4µM*
CCOC(=O)c1[nH]c2ccc(OC)cc2c1NC(=S)N1CCN(c2cccc(C)c2C)CC1	?	i	?	15µM*	i	6%
O=[N+]([O-])c1ccccc1/C=C/C=N/Nc1ccc(Cl)nn1	nt	nt	27%	nt	nt	nt
CCC(=O)/C=C1\Sc2ccc(OC)cc2N1CC	-4%	15µM*	0%	23%	?	-2%[38.3 µM]
C(=Cc1cnc2ccccc2n1)c1ccc2c(c1)OCO2	nt	15µM*	-27%	nt	i	1%
CN(CCCCOc1ccc(F)cc1)Cc1ccccc1	-42%	i	1.1µM*	7%	i	6%
Cc1ccc(-c2nnc(SCC(=O)N/N=C/c3ccc(C)s3)n2-c2ccccc2)cc1	?	21µM*	7%	18µM*	?	0%
Cc1nc2c(OCC(=O)c3ccccc3)cccn2c(=O)c1-c1cc(C)n(-c2ccc(Cl)cc2)n1	nt	nt	3%	nt	nt	nt
COc1cc(F)ccc1-c1cc2c(nc1-c1ccccc1)nc(C(=O)NCCN(C)C)n2C	nt	nt	24%	nt	nt	nt
O=Cc1ccc2cccnc2n1	1%	i	-26%	-2%	i	-1%
Cc1cccc(-c2noc(CNC(=O)CN(C)S(=O)(=O)c3ccc4ccccc4c3)n2)c1	nt	nt	-2%	nt	nt	nt
Cc1ccc(S(=O)(=O)N2[C@@H](c3ccc(Cl)cc3)C(C(=O)O)=C[C@H]2CC2CCCC2)cc1	1%[9.22 µM]	i	?	?	i	0%
CSc1ccc(/C=C2\SC(=Nc3ccccc3)N(c3ccccc3)C2=O)cc1	nt	nt	29%	nt	nt	nt
C=C(C)[C@@H]1CC[C@@H](C)C[C@@H]1O	nt	nt	15%[176 µM]	nt	nt	nt
COc1ccc(OC)c(C(=O)COC(=O)c2ccc(Cl)c(S(N)(=O)=O)c2)c1	nt	nt	-3%	nt	nt	nt
CCCCOC(=O)COc1ccc2c(=O)c(Oc3ccccc3Br)coc2c1	nt	nt	3%	nt	nt	nt
COc1ccc(-c2oc3ncnc(NCCCN4CCOCC4)c3c2-c2ccc(OC)cc2)cc1	?	18µM*	-33%	?	i	-7%[38.3 µM]
Cc1ccc(-n2[nH]c(C)c(/C=N/NC(=O)c3ccc([N+](=O)[O-])cc3)c2=O)c(C)c1	nt	nt	-24%	nt	nt	nt
Cc1sccc1/C=N/NC(=O)C1CC1	nt	nt	0%	nt	nt	nt
CSC1=NC(=O)/C(=C\c2cccc3ccccc23)S1	4%	?	-18%	15µM*	i	0%
CN(C)c1ccc(NC(=O)/C=C/c2c(Cl)cccc2Cl)cc1	6%	13µM*	-25%	16µM*	?	?
CCOc1ccc(Oc2ccccc2NC(=O)c2ccoc2)cc1	nt	nt	-11%	nt	nt	nt
